Results from article PMC12136788.
Positions count from the first letter of the chain named. Over roughly 24,000 sequences, “enrichment r” has its median near 0.99; the highest 2% begin near 3.7. What follows is part of a selection rich in the highest values, with near analogues and random picks from the rest.

T1: UNK ZnF1-3 (human, UniProt Q9C0B0 31-174)
T1 sequence: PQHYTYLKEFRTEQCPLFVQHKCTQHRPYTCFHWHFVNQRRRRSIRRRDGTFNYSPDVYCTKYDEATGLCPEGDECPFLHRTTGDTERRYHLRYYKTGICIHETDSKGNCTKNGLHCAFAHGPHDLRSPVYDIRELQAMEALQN

B1: 117841126_117842589_621_3pUTR_ENSMUSG00000033326_ENSMUST00000106406|mouse|control|control (ssRNA)
RNA: GGGAGUUCUACAGUCCGACGAUCCUUCUCCACCAGGUCCAGGAUGGUCUUCAGCCGGCCGAUAUUCCACUCAUCAACGUGCUGUUCAUAGAGAGUACCAUUCACGUCUGCUCCAUAGAUGGGAGGAUUGAAUGUGAGGUUUUUCAACAGAGGAUUGAGCAUCA
B2: chr2:166765161:166765162:+_ENSMUSG00000002718_ENSMUST00000002790|mus_hu|motif|central (ssRNA)
RNA: GGGAGUUCUACAGUCCGACGAUCGGAUAAACAUAUUGCUUCAAACAUGUAGUGAUUAAAGUGAGGUUUGCUUGGGUUCUUACGGACAGCUAAUAGCUUCUGUGUAAGCUGAGUGAUGAGAGUAGGGAUGUAGGGGAUUAUGGCCAACAGAGGAUUGAGCAUCA
B3: chr16:8858281:8858282:+_ENSMUSG00000022507_ENSMUST00000023150|mus_mus|FALSE|FALSE (ssRNA)
RNA: GGGAGUUCUACAGUCCGACGAUCCUCAUGAGGUGAGGAGGUGCUACAUAUUGAAUGCAAUGGAAAAAAGUAACCAGUGCUAAAGUUUUUAAAAAGUUUAAUGGAGCCAAUAAUUCGGCAUAUAAAUUGUGUUCUGGCAGACAUCAACAGAGGAUUGAGCAUCA
B4: chr16:45382771:45382772:-_ENSMUSG00000022661_ENSMUST00000163230|mus_mus|mus_mus_mus_hu_True|28_48 (ssRNA)
RNA: GGGAGUUCUACAGUCCGACGAUCCUGGGUCAUGUUAUAAGACAAAUGGACAGGGAGGGCAUGCUUCUCAAAAAAUGUGAGCUAUUGACUAAGACUAACAAUAUUUACUAAGUGCUAAAAAUAAGUUAAAUGAAUAAGUUAAGACAACAGAGGAUUGAGCAUCA
B5: chr16:8858281:8858282:+_ENSMUSG00000022507_ENSMUST00000023150|mus_mus|motif|central (ssRNA)
RNA: B3 RNA with U80G, A81G
B6: chr16:45382771:45382772:-_ENSMUSG00000022661_ENSMUST00000163230|mus_mus|mus_mus_mus_hu_True|28_108 (ssRNA)
RNA: B4 RNA with G27A, C30G, A31U, G33A, A36G, A87U
B7: chr16:45382771:45382772:-_ENSMUSG00000022661_ENSMUST00000163230|mus_mus|mus_mus_mus_hu_True|28_38 (ssRNA)
RNA: B4 RNA with A87U, U105G, A106C
B8: chr5:128440902:128440903:+_ENSG00000066583_ENST00000173527|hu_mus|hu_hu_hu_mus_True|38_48 (ssRNA)
RNA: GGGAGUUCUACAGUCCGACGAUCUUGAACGGUGCUGCCAAGUCCUUUGGGGUAUUGUUCCGUUAUGAUAACUGGAAUCCCUAAGAUCCGGGCCCCUUGCAACAAUCUCUGUCCCACACUAAUGAUGUCCCCAAAGUAUUUGAUCAACAGAGGAUUGAGCAUCA
B9: chr3:133545784:133545785:-_ENSG00000154917_ENST00000285208|hu_mus|motif|central (ssRNA)
RNA: GGGAGUUCUACAGUCCGACGAUCGAGGAUGUGAGUGUGUGUAUGUGUGCGCGCGAAGGGUGUAUACACAAGUCUAUCUCGGUGUAUAAUUAUGUACACACAUAUAAAAACUAAACACGUGACGUUUCGAUUAUGCUCGUACAUCAACAGAGGAUUGAGCAUCA
B10: chr1:39494564:39494565:+_ENSG00000168653_ENST00000372967|hu_hu|motif|central (ssRNA)
RNA: GGGAGUUCUACAGUCCGACGAUCACCUGCACGUCUCAUCGUUUUCUGCCGAAGCAAACACUCUACGAAAUCAUCAUAUUCGGUCUUGCACUCUUUCUCUGCCCGAGUAUAACCGAUUCCAUGUGCACAUUCUAUCCAUUCUUUCAACAGAGGAUUGAGCAUCA
B11: 121693014_121693134_369_3pUTR_ENSMUSG00000060227_ENSMUST00000078752|mouse|control|control (ssRNA)
RNA: GGGAGUUCUACAGUCCGACGAUCUUCUCCAAGCGCCCGCGGGCCACCUCGGUGCGCUGGACCUGGCCCUGCAGCUCGGCCACCUCCUCCUGAAGCAGAACGUGGCGGGAGGAGAUGCUCCAGUAGUUGAAGGCAAGGACGACGCAACAGAGGAUUGAGCAUCA
B12: chr19:47610742:47610743:-_ENSMUSG00000042694_ENSMUST00000049369|mus_hu|FALSE|FALSE (ssRNA)
RNA: GGGAGUUCUACAGUCCGACGAUCUGGCACCUGGCGGGACUCCUUCAUGUCCAGGAUAUCCCUGAUGUAGAGUUUUGCAAAGGCUAGAAACACAGGAUCCAAACCCCACAAGAGGGAAGGGGUCUCCUCUUCACACCGGCUGGACAACAGAGGAUUGAGCAUCA
B13: chr16:94646735:94646736:+_ENSMUSG00000040785_ENSMUST00000117648|mus_mus|motif|central (ssRNA)
RNA: GGGAGUUCUACAGUCCGACGAUCUGUUUUUAACUUUUUCCAGCAGUUCAUAUGAAAUUCUACCUUACAGUAUUGGCAACAGCGGAUUCGUAUAAAACCCUUAAAGUCUGGAUCAGUUAAGUAAAUCUGAAUUUUAGAAUAUCCCAACAGAGGAUUGAGCAUCA
B14: chr6:145182920:145182921:-_ENSMUSG00000030265_ENSMUST00000032399|mus_hu|motif|central (ssRNA)
RNA: GGGAGUUCUACAGUCCGACGAUCCUCCUCUUGACCUGCUGUGUCGAGAAUAUCCAAGAGACAGGUUUCUCCAUCAAUUACGGCUUGCUUCCUGUAGGAAUCCUCUAUUGUUGGAUCAUAUUCGUCCACAAAAUGAUUCUGAAUCAACAGAGGAUUGAGCAUCA

These binders were tested against T1, UNK ZnF1-3 (assay: nsRBNS (natural sequence RNA bind-n-seq); RBNS binding buffer (assumed for nsRBNS): 25 mM Tris pH 7.5, 150 mM KCl, 3 mM MgCl2, 0.01% Triton X-100, 500 ug/ml BSA, 20 U/ml SUPERase-In, 4 C; UNK is unkempt and MSI1 is Musashi-1; names of the RNAs are library labels; protein concentration not given here; high values mean tight binding).

Binder	binding signal
B1	1.09 enrichment R
B2	1.62 enrichment R
B3	5.62 enrichment R
B4	7.16 enrichment R
B5	3.41 enrichment R
B6	10.2 enrichment R
B7	12.5 enrichment R
B8	0.772 enrichment R
B9	1.66 enrichment R
B10	0.521 enrichment R
B11	0.777 enrichment R
B12	0.707 enrichment R
B13	1.03 enrichment R
B14	0.665 enrichment R
